# Source: PubChem BioAssay (NCI)
# Compounds without any hit were thinned out: in the full panel of roughly 79,000, 15% have a hit. Values without a mark were called inactive. Active and inactive are the calls of the source. No stated cut-off is given here; in the data, active means growth inhibition above about 70%; inactive means the rest.
# Assay: NCI Yeast Anticancer Drug Screen. Data for the wt2 strain (AID 169);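 further: 0% = growth of vehicle-treated yeast cultures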
# Conditions: S. cerevisiae wt2 strain growth inhibition, stronger effect = higher value
# Experimental: Growth inhibition of yeast strains with defined genetic alterations is measured as a screen for potential anti-cancer activity. Selected strains with alterations in DNA damage repair or cell cycle control were exposed to compounds and growth inhibition was measured relative to vehicle treated controls. The strain used in this assay is wt2
SMILES,growth inhibition (at 1.2 µM) [%],growth inhibition (at 3.7 µM) [%],growth inhibition (at 11.0 µM) [%],growth inhibition (at 33.0 µM) [%],growth inhibition (at 100.0 µM)
Cc1c(C(Cc2ccccc2N(C)C(=O)/C=C\C(=O)O)c2c[nH]c3ccccc23)c2ccccc2n1C (stereo not given),-3,-4,-5,3,49%
O=C(/C=C\c1ccc(Cl)cc1Cl)c1cccs1,-5,-1,-3,4,7%
CN(CCc1ccccn1)c1ccc2c(c1)Cc1ccccc1-2,-1,-2,5,4,26%
CCCCCCCCCCCCCCC(C(=O)[O-])[n+]1ccccc1 (stereo not given),0,0,-1,7,83% (active)
Cc1ccc(S/N=C\c2ccccc2O)cc1,4,4,5,0,-1%
O=[N+]([O-])c1ccc([N+]2=NC(c3ccccc3)=NN(c3ccccc3)C2)cc1,0,2,1,11,95% (active)
O=C1C(Nc2ccccc2)=C(Oc2ccccc2)C(=O)c2ccccc21,-10,0,11,35,29%
O=C1C=CC(=C(c2ccccc2)c2ccccc2)c2ccccc21,-6,-4,0,-4,-3%
